In the supplement of paper PMC8728848:
This excerpt belongs to a sample that is enriched for the strongest signals.

Assays:
Assay in all cases: glycan array binding signal (z-score within array); higher = stronger binding
Conditions in all cases: glycan notation: IUPAC condensed, linker removed
[1] = molecular target: Fuc(a1-2)Gal(b1-3)GlcNAc(b1-2)Man(a1-3)[Fuc(a1-2)Gal(b1-3)GlcNAc(b1-2)Man(a1-6)]Man(b1-4)GlcNAc(b1-4)[Fuc(a1-6)]GlcNAc
Outline: (§1)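 Glycan array data came from 3228 arrays in the Consortium for Functional Glycomics database, and only arrays with an available protein sequence were kept. Glycan names were put into IUPAC-condensed notation, and columns mapping to the same glycan were averaged. The binding signal is a within-array Z-score, averaged across arrays of one protein sequence run at different concentrations or buffers and across linkers. A negative Z-score can be read as non-binding.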

[2] = molecular target: Fuc(a1-2)Gal(b1-4)Fuc(a1-3)]GlcNAc(b1-2)Man(a1-3)[Fuc(a1-2)Gal(b1-4)[Fuc(a1-3)]GlcNAc(b1-2)Man(a1-6)]Man(b1-4)GlcNAc(b1-4)GlcNAc
Outline: as §1

Fuc(a1-2)Gal(b1-4)Glc6S = molecular target: Fuc(a1-2)Gal(b1-4)Glc6S
Outline: as §1

[3] = molecular target: Fuc(a1-2)Gal(b1-4)GlcNAc(b1-3)[Fuc(a1-3)[Gal(b1-4)]GlcNAc(b1-6)]Gal(b1-4)Glc
Outline: as §1

[4] = molecular target: Fuc(a1-2)[Gal(a1-3)]Gal(b1-4)GlcNAc(b1-2)Man(a1-3)[Fuc(a1-2)[Gal(a1-3)]Gal(b1-4)GlcNAc(b1-2)Man(a1-6)]Man(b1-4)GlcNAc(b1-4)[Fuc(a1-6)]GlcNAc
Outline: as §1

[5] = molecular target: Fuc(a1-2)[GalNAc(a1-3)]Gal(b1-4)GlcNAc(b1-3)Gal(b1-4)GlcNAc(b1-3)Gal(b1-4)GlcNAc
Outline: as §1

[6] = molecular target: Fuc(a1-3)[Gal(b1-4)]GlcNAc(b1-6)[Gal(b1-3)GlcNAc(b1-3)]Gal(b1-4)Glc
Outline: as §1

[7] = molecular target: Fuc(a1-3)[GalNAc(b1-4)]GlcNAc6S
Outline: as §1

[8] = molecular target: Gal(b1-3)Gal(b1-4)GlcNAc(b1-2)Man(a1-3)[Gal(b1-3)Gal(b1-4)GlcNAc(b1-2)Man(a1-6)]Man(b1-4)GlcNAc(b1-4)GlcNAc
Outline: as §1

[9] = molecular target: Gal(b1-3)GalNAc(b1-4)[Neu5Ac(a2-3)]Gal(b1-4)Glc
Outline: as §1

[10] = molecular target: Gal(b1-3)GlcNAc(b1-3)Gal(b1-4)GlcNAc
Outline: as §1

Gal(b1-4)Glc6S = molecular target: Gal(b1-4)Glc6S
Outline: as §1

[11] = molecular target: Gal(b1-4)GlcNAc(b1-2)Man(a1-3)[Gal(b1-4)GlcNAc(b1-2)Man(a1-6)]Man(b1-4)GlcNAc(b1-4)GlcNAc
Outline: as §1

[12] = molecular target: Gal(b1-4)GlcNAc(b1-2)Man(a1-3)[Gal(b1-4)GlcNAc(b1-2)Man(a1-6)]Man(b1-4)GlcNAc(b1-4)[Fuc(a1-6)]GlcNAc
Outline: as §1

[13] = molecular target: Gal(b1-4)GlcNAc(b1-3)Gal(b1-4)Glc
Outline: as §1

[14] = molecular target: Gal(b1-4)GlcNAc(b1-3)Gal(b1-4)GlcNAc(b1-2)Man(a1-3)[Gal(b1-4)GlcNAc(b1-3)Gal(b1-4)GlcNAc(b1-2)Man(a1-6)]Man(b1-4)GlcNAc(b1-4)GlcNAc
Outline: as §1

[15] = molecular target: Gal(b1-4)GlcNAc(b1-3)Gal(b1-4)GlcNAc(b1-3)Gal(b1-4)GlcNAc(b1-2)Man(a1-3)[Gal(b1-4)GlcNAc(b1-3)Gal(b1-4)GlcNAc(b1-3)Gal(b1-4)GlcNAc(b1-2)Man(a1-6)]Man(b1-4)GlcNAc(b1-4)GlcNAc
Outline: as §1

[16] = molecular target: Gal(b1-4)GlcNAc(b1-3)Gal(b1-4)GlcNAc(b1-3)Gal(b1-4)GlcNAc(b1-2)Man(a1-3)[Gal(b1-4)GlcNAc(b1-3)Gal(b1-4)GlcNAc(b1-3)Gal(b1-4)GlcNAc(b1-2)Man(a1-6)]Man(b1-4)GlcNAc(b1-4)[Fuc(a1-6)]GlcNAc
Outline: as §1

[17] = molecular target: Gal(b1-4)GlcNAc(b1-3)Gal(b1-4)GlcNAc(b1-3)Gal(b1-4)GlcNAc(b1-2)[Gal(b1-4)GlcNAc(b1-3)Gal(b1-4)GlcNAc(b1-3)Gal(b1-4)GlcNAc(b1-6)]Man(a1-6)[Gal(b1-4)GlcNAc(b1-3)Gal(b1-4)GlcNAc(b1-3)Gal(b1-4)GlcNAc(b1-2)Man(a1-3)]Man(b1-4)GlcNAc(b1-4)[Fuc(a1-6)]GlcNAc
Outline: as §1

[18] = molecular target: Gal(b1-4)GlcNAc(b1-3)Gal(b1-4)GlcNAc(b1-3)Gal(b1-4)GlcNAc(b1-3)Gal(b1-4)GlcNAc(b1-3)Gal(b1-4)GlcNAc(b1-2)Man(a1-3)[Gal(b1-4)GlcNAc(b1-3)Gal(b1-4)GlcNAc(b1-3)Gal(b1-4)GlcNAc(b1-3)Gal(b1-4)GlcNAc(b1-3)Gal(b1-4)GlcNAc(b1-2)Man(a1-6)]Man(b1-4)GlcNAc(b1-4)GlcNAc
Outline: as §1

[19] = molecular target: Gal(b1-4)GlcNAc(b1-3)Gal(b1-4)GlcNAc(b1-3)[Gal(b1-4)GlcNAc(b1-3)Gal(b1-4)GlcNAc(b1-6)]GalNAc
Outline: as §1

[20] = molecular target: Gal(b1-4)GlcNAc(b1-6)[Gal(b1-4)GlcNAc(b1-3)]GalNAc
Outline: as §1

Gal3S4S(b1-4)GlcNAc = molecular target: Gal3S4S(b1-4)GlcNAc
Outline: as §1

Gal4S(b1-4)GlcNAc = molecular target: Gal4S(b1-4)GlcNAc
Outline: as §1

[21] = molecular target: GalNAc(a1-3)GalNAc(b1-3)Gal(a1-4)Gal(b1-4)Glc
Outline: as §1

GalNAc(b1-3)GalNAc = molecular target: GalNAc(b1-3)GalNAc
Outline: as §1

B1: BabA (Helicobacter pylori), O52269_HELPY (protein)
chain: AEDDGFYMSAGYQIGEAAQMVKNTKGIQELSDNYENLSNLLTRYSTLNTLIKLSADPSAVNAARENLGASAKNLIGDTKNSPAYQAVLLAINAAVGFWNVVGYVTQCGGNANGQKSTSSTTIFNNEPGYRSTSITCSLNGHMPGYYGPMSIENFKKLNEAYQILQTALKNGLPALKENNGTVNVTYSYTCSGEGNDNCSLQTTGVTNQNNGTKTETQTIDGKSVTTTISSKVVDSQ
- glycan array binding signal (z-score) [1]: -0.237
- glycan array binding signal (z-score) [2]: 3.3
- glycan array binding signal (z-score) (Fuc(a1-2)Gal(b1-4)Glc6S): 0.321
- glycan array binding signal (z-score) [3]: -0.3
- glycan array binding signal (z-score) [4]: -0.046
- glycan array binding signal (z-score) [5]: -0.054
- glycan array binding signal (z-score) [6]: 0.017
- glycan array binding signal (z-score) [7]: -0.664
- glycan array binding signal (z-score) [8]: 0.28
- glycan array binding signal (z-score) [9]: 0.035
- glycan array binding signal (z-score) [10]: -0.811
- glycan array binding signal (z-score) (Gal(b1-4)Glc6S): -0.359
- glycan array binding signal (z-score) [11]: -0.732
- glycan array binding signal (z-score) [12]: 0.092
- glycan array binding signal (z-score) [13]: -0.535
- glycan array binding signal (z-score) [14]: 4.08
- glycan array binding signal (z-score) [15]: 4
- glycan array binding signal (z-score) [16]: 2.03
- glycan array binding signal (z-score) [17]: 2.31
- glycan array binding signal (z-score) [18]: 3.86
- glycan array binding signal (z-score) [19]: 4.39
- glycan array binding signal (z-score) [20]: -0.568
- glycan array binding signal (z-score) (Gal3S4S(b1-4)GlcNAc): 0.144
- glycan array binding signal (z-score) (Gal4S(b1-4)GlcNAc): 0.875
- glycan array binding signal (z-score) [21]: -0.709
- glycan array binding signal (z-score) (GalNAc(b1-3)GalNAc): -0.807
